Key:
[1] = tested on: ROCK1
[2] = tested on: ROCK2
[3] = tested on: T1, RSK1(Kin.Dom.2-C-terminal)
T1 construct: gene RPS6KA1

[4] = tested on: T2, RSK2(Kin.Dom.1-N-terminal)
T2 construct: gene RPS6KA3

[5] = tested on: T3, RSK2(Kin.Dom.2-C-terminal)
T3 construct: gene RPS6KA3

[6] = tested on: T4, RSK3(Kin.Dom.2-C-terminal)
T4 construct: gene RPS6KA2

[7] = tested on: SGK2
[8] = tested on: SLK
[9] = tested on: SRPK2
[10] = tested on: SRPK3
[11] = tested on: T5, TAK1
T5 construct: gene MAP3K7

[12] = tested on: TAOK1
[13] = tested on: TAOK3
[14] = tested on: TBK1
[15] = tested on: TESK1
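Further: kd values determined as follow-up on hits from a single-replicate KINOMEscan panel screen.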

## C[C@@H]1CC[C@H](C(=O)NC2CCCCC2)CN1c1cc(-c2ccc3c(N)n[nH]c3c2)nc(N)n1 [GSK2291363]
[1]
  Kd: 0.21 µM
[2]
  Kd: 0.15 µM

## CCc1nc(-c2cccc(C)c2)c(-c2ccncc2)s1
[3]
  Kd: 0.25 µM

## COc1cc(Nc2ccnc3ccc(C(F)(F)F)cc23)cc(OC)c1OC [GW577382]
[4]
  Kd: > 10 µM

## Nc1nc(-c2ccccc2F)c(-c2ccnc3ccccc23)s1 [GW560459]
[5]
  Kd: 0.79 µM

## O=C(Nc1ccc2c(c1)OCO2)NC1CCN(c2ccnc(NCc3ccc(F)cc3)n2)CC1 [GSK1379859]
[5]
  Kd: > 10 µM

## CC(C)(C)c1ccc(C(=O)Nc2cn3cc(-c4ccccc4)ccc3n2)cc1
[6]
  Kd: > 10 µM

## Cl.NS(=O)(=O)c1cccc(Nc2cc(-c3ccc(F)cc3)n[nH]2)c1 [GW824645]
[7]
  Kd: > 10 µM

## COc1cc2ncn(-c3cc(OCc4ccncc4Br)c(C(N)=O)s3)c2cc1OC [GW854278]
[8]
  Kd: 0.68 µM

## COc1ccc(CNC(=O)NC2CCN(c3ccnc(Nc4ccc(F)cc4)n3)C2)cc1 (stereo not shown) [GSK1379706]
[9]
  Kd: > 10 µM

## CN1C(=O)C(Nc2cc(Cl)c(O)c(Cl)c2)=C(c2ccc(Cl)cc2)C1=O [SB-404321]
[10]
  Kd: > 10 µM

## CCn1c(-c2ccoc2)nc2cnccc21 [SB-733887]
[11]
  Kd: > 10 µM

## Cc1nnc(-c2ccc3ncn(-c4ccc(S(C)=O)cc4)c3c2)o1 (stereo not shown)
[12]
  Kd: > 10 µM
[13]
  Kd: > 10 µM

## COc1ccc(-c2cc3c(C)nc(N)nc3n([C@H]3CC[C@H](O)CC3)c2=O)cn1
[14]
  Kd: > 10 µM

## O=C(NCCNc1ccnc(Nc2ccc(F)cc2)n1)Nc1ccc2c(c1)OCO2 [GSK1379882]
[15]
  Kd: > 10 µM

— article PMC5540273 (PLoS ONE, 2017)
